Bioassay records from PubChem.
Shown are actives, neighbours in structure and some others; about 1.5% of the full set was active somewhere.
CtBP-E1A inh – blocks the CtBP interaction with E1A; AID 651724; AlphaScreen GST-E1A/His-CtBP binding, 1536-well; active compounds read low; activity change, % (no concentration beside the values); 340,000 tested, 0.49% active; in the data active means activity change below about -65%; inconclusive means mostly about -30% to -63%
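AlphaScreen with 125 nM GST-E1A and 125 nM His-CtBP (5X stocks) in Tris pH 8.0, 300 mM NaCl, BSA, Tween 20, TCEP. Compounds preincubated 2 h at 37 deg C, then glutathione donor/nickel acceptor beads added for 1 h at 37 deg C in dark.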
GALK inhibitor – inhibitors of human galactokinase; P51570; Purified GALK, Kinase-Glo residual ATP luminescence; Potency, µM (doses to about 57.5 µM), usual class: inhibitors; 270,000 tested, 0.007% active; AID 1868
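ATP-depletion format; final 35 uM ATP, 100 uM D-galactose, 5 nM enzyme; pH 8.0 HEPES/Mg2+ buffer; 60 min RT; luminescence read 10 min after detection reagent.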
TrxR1 inh – inhibitors of rat thioredoxin reductase 1 | AID 588453 | Potency, µM (titrated, usually from 114 µM), usual class: inhibitors | 390,000 tested, 1% active | recombinant rTrxR1, NADPH fluorescence consumption, selenite substrate | O89049; further: nearly all actives have a fitted effect of over 65% in size
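Rat TrxR1 (90 nM in the dispensed reagent) was pre-reduced with 400 uM NADPH for 5 min at room temperature, then incubated with compound for 15 min. After 400 uM selenite was added, NADPH fluorescence (Ex 340/Em 450 nm) was followed for 8 min.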
Eya2 phos inh – Eya2 (human) phosphatase inhibition; recombinant Eya2, OMFP fluorescence dephosphorylation (OMFP is methylfluorescein phosphate); Potency, µM (doses to about 76.9 µM), hits mostly inhibitors; AID 488837; O00167; 330,000 tested, 0.006% active
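Eya2 (0.2 uM) preincubated 10 min at ambient with compound, then OMFP substrate added at 50 uM; 10 min reaction in 50 mM HEPES pH 7.5, 50 mM NaCl, 5 uM MgCl2, 0.05% BSA, 1 mM DTT. Fluorescence read at Ex 485/Em 525 nm.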
TrxR1 substrate – substrates of rat thioredoxin reductase 1. O89049. purified TrxR1 substrate turnover, NADPH consumption readout. Potency, µM (highest dose often 114 µM). 390,000 tested, 0.01% active; further: nearly all actives have a fitted effect of over 50% in size
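Rat TrxR1, dispensed at 90 nM, was prereduced with 400 uM NADPH (final) for 5 min at ~22 deg C, then incubated with compound 15 min before 400 uM selenite. A first-read NADPH fluorescence drop versus no-compound background flagged substrates.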
Six1-Eya2 blk – Six1/Eya2 interaction inhibition. Q15475+O00167. AlphaScreen GST-Six1/His-Eya2 binding, biochemical; active compounds read low. activity change, % (test concentration not listed). 360,000 tested, 0.56% active. AID 651725; in the data active means activity change below about -65%; inconclusive means mostly about -30% to -63%
Target sequence (O00167 whole entry, looked up): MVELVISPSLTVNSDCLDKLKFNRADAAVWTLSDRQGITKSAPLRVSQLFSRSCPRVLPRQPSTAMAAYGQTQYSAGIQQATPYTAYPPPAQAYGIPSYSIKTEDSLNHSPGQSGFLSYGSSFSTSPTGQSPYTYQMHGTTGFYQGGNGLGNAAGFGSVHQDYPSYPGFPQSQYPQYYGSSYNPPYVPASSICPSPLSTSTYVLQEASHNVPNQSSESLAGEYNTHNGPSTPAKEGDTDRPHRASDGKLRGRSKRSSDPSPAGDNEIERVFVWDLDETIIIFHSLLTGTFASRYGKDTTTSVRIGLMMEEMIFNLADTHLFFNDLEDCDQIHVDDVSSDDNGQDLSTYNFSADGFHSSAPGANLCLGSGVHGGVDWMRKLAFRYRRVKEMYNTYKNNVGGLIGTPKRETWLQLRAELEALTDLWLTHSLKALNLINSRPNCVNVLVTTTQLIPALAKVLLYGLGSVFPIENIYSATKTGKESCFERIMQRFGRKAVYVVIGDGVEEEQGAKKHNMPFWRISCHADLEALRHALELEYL
Target sequence (Q15475 whole entry, looked up): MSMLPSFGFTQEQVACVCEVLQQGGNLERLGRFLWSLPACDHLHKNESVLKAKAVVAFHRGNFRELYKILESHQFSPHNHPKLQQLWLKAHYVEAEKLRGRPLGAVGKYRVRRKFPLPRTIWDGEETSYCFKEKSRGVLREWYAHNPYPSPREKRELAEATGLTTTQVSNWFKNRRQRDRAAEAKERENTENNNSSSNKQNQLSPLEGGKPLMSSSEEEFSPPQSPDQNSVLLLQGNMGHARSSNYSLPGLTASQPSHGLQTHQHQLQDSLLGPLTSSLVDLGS
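Homogeneous AlphaScreen proximity assay pairing GST-Six1 with His-tagged Eya2 (added as 5X mix: 250 nM and 500 nM) in 50 mM Tris pH 8.0, 300 mM NaCl, 1 mM TCEP. Glutathione donor and nickel acceptor beads; 1 h, 37 °C, dark.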
Numbers stand for hits; . = inactive; ? = inconclusive; / = not tested or not shown; [ ] = dose if it differs, or a comment. Unless noted, the call rests on the fitted dose curve; in most records, active means well fitted curve in the direction sought with a large enough effect; inconclusive means small, poorly fitted or top-dose-only effect, or another doubt; inactive means no such curve, though single readings can be large; an effect the other way counts as inactive or inconclusive.

SMILES	CtBP-E1A inh	GALK inhibitor	TrxR1 inh	Eya2 phos inh	TrxR1 substrate	Six1-Eya2 blk
CCN(CC)C(=O)c1ccc2c(c1)C1C=CCC1C(C(=O)O)N2 (centres undefined)	/	/	?	.	.[2.29 µM]	-75
COc1ccccc1NC(=O)c1oc2ccccc2c1NC(=O)c1ccccc1C(F)(F)F	/	/	.	/	.	/
CCOc1ccccc1N1C(=O)NC(=O)/C(=C/c2ccc3c4c(cccc24)CC3)C1=O	.	.	22µM	.	.	.
C[C@]12CC[C@@H]3c4ccc(O)cc4C[C@@H](CCCCCCCCCS(=O)CCCC(F)(F)C(F)(F)F)[C@H]3[C@@H]1CC[C@@H]2O (some centres undefined)	/	/	.	.	?	/
CCCCCCCCCC[Si](C)(C)CCC(=O)N[C@@H](Cc1ccc(C)cc1)c1ccccc1	/	/	.	/	.	/
CN(C[C@H](Cc1ccccc1)N(C[C@H](c1ccccc1)N(CCc1ccccc1)N=O)N=O)N=O	.	.	.	?	.	.
CCN(CC)C(=O)c1ccc(N(Cc2ccccc2)S(C)(=O)=O)cc1	.	.	.	.	.	.
[O]=[Sb]([OH])([OH])[c]1ccccc1	/	/	6.3µM	/	.	/
CCOC(=O)N1C(C)CN(/[N+]([O-])=N/Oc2ccc([N+](=O)[O-])cc2[N+](=O)[O-])CC1C (centres undefined)	/	/	25µM	/	.	/
CCN(CC)C(=O)c1ccc2c(c1)C1C(Cl)C(Sc3ccccc3[N+](=O)[O-])CC1C(C(=O)O)N2 (centres undefined)	?	.	50µM	.	.	?
COc1ccc(-c2cc(=O)c3cc(OCC(=O)OC(C)C)ccc3o2)cc1	/	/	.	/	.	/
C=C1C=C(C(F)F)n2ncc(C(=O)NCc3ccccc3F)c2N1	/	/	?	/	.	/
CCCCCC(=O)N[C@@H](c1ccccc1)[C@@H](O)C(=O)O[C@H]1C[C@@]2(O)[C@@H](OC(=O)c3ccccc3)C3[C@](C)(C(=O)[C@H](O)C(=C1C)C2(C)C)[C@@H](OC1OCC(O)C(O)C1O)C[C@H]1OC[C@@]31OC(C)=O (some centres undefined)	.	/	.	.	.	-90
CCOC(=O)c1oc2ccc(S(=O)(=O)n3nc(-c4ccc(Br)cc4)cc3N)cc2c1C	/	/	.	/	.	/
Cc1ccc(-n2c(O)c(C=NCc3ccco3)c(=O)[nH]c2=S)cc1C	.	.	13µM	.	.	.
Cn1ncnc2c(=O)n(C)c(=O)nc1-2	?	1.3µM	?	20µM	40µM	.
Cc1ccccc1N1C(=O)NC(=O)/C(=C\c2cc(Br)c(N3CCOCC3)o2)C1=O	.	.	22µM	.	.	.
Cc1ccccc1C(=O)NC(Oc1ccccc1)C(Cl)(Cl)Cl (centres undefined)	.	.	.	.	.	.
CCC(C)N1C(=O)/C(=C/c2ccc3c(c2)CCN3CCCCl)C(=O)NC1=S (centres undefined)	.	.	13µM	.	.	.
Cn1cccc1/C=C1/C(=O)NC(=S)N(Cc2ccc(F)cc2)C1=O	.	.	45µM	.	.	.
CN(C)c1ccc(N=O)cc1	/	/	5µM	/	?	/
O=C1NC(=S)N(c2ccccc2F)C(=O)/C1=C\c1cccs1	.	.	8.9µM	.	.	.
CN1C2CC(OC(=O)[C@H](CO)c3ccccc3)CC1C1OC12 (some centres undefined)	/	/	.	.	.	/
CCCC(=O)NC(Oc1ccc(C(C)=O)cc1)C(Cl)(Cl)Cl (centres undefined)	.	.	25µM	.	.	.
CCNC(=O)[C@H]1O[C@@H](n2cnc3c(N)ncnc32)[C@H](O)[C@H]1O	/	/	.	/	/	/
SMILES	CtBP-E1A inh	GALK inhibitor	TrxR1 inh	Eya2 phos inh	TrxR1 substrate	Six1-Eya2 blk
O=C1NC(=O)C(=Cc2cccs2)C(=O)N1	.	/	.[2.29 µM]	/	.[2.29 µM]	.
CCOc1ccc(N2C(=O)/C(=C/c3ccco3)C(=O)NC2=S)cc1	/	.	?	.	.	-81
C=CCn1c(O)c(C=Nc2ccc(F)cc2)c(=O)[nH]c1=O	.	.	.	.	.	.
C=C1CCN([C@@H](Cc2ccccc2)C(=O)Nc2ccc(OC)cc2)S(=O)(=O)c2ccccc21	.	/	.	/	.	.
Cc1ccc(-c2nc3c(=O)n(C)c(=O)nc-3n(C)n2)cc1	/	/	11µM	/	13µM	/
O=c1[nH]c(=S)n(-c2ccccc2F)c(O)c1C=NCc1ccco1	.	.	.	.	.	.
Cc1ccccc1N1C(=O)/C(=C/c2ccco2)C(=O)NC1=S	/	?	/	.	/	/
C=CC[C@@H](CC/C=C/C=C/CC/C=C\[C@@H]1CSC([C@@H]2C[C@@H]2C)=N1)OC	.	/	50µM	.	.	.
NC(Cc1ccc(Cl)cc1)c1csc(Nc2cnccn2)n1 (centres undefined)	?	/	/	/	/	-72
Cn1c(=O)oc(=O)c2ccccc21	.	/	56µM	/	.	.
COc1ccccc1C(=O)Nc1ccc2nc(SCC(=O)N(C)c3ccccc3)sc2c1	/	/	.	/	.	/
CCOC(=O)C1=C(C)c2ccccc2OC1(C(=O)OCC)c1ccccc1 (centres undefined)	.	/	45µM	.	.	.
CCOC(=O)c1ccccc1C(=O)OCC	.	/	.	/	.	.
CCCCOc1ccc(C(=O)NCCc2csc(-c3ccc(OC)cc3)n2)cc1	/	/	.	/	.	/
COc1ccc(C(=O)Nc2nnc(S(=O)(=O)N(CC(C)C)c3ccc(C)cc3)s2)cc1OC	/	/	.	/	.	/
Cc1ccccc1N1C(=O)NC(=O)/C(=C/c2ccc(N3CCOCC3)o2)C1=O	.	.	.	.	.	.
NC(Cn1ccc(=O)[nH]c1=O)C(=O)O (centres undefined)	/	/	.	/	/	/
CCOc1ccc(N2C(=O)/C(=C\c3cccs3)C(=O)NC2=S)cc1	.	.	22µM	.	.	.
O=[N+]([O-])c1ccc(N2CC2)c([N+](=O)[O-])c1	.	/	.	/	.	.
COc1ccc(NC2CC(=O)N(C(C)C)C2=O)cc1 (centres undefined)	.	.	3.5µM	.	.	.
O=C(CN1CCOCC1)c1ccc2ccccc2c1	/	/	?	/	.	/
Cn1cccc1/C=C1/C(=O)NC(=O)N(Cc2ccc(F)cc2)C1=O	.	.	?	.	.	.
NCC(=O)c1ccc(Br)cc1	/	/	.	/	.	/
CC(=O)O[C@@]12CO[C@@H]1C[C@H](OC1OCC(O)C(O)C1O)[C@@]1(C)C(=O)[C@H](O)C3=C(C)[C@@H](OC(=O)[C@H](O)[C@@H](NC(=O)c4ccccc4)c4ccccc4)C[C@@](O)([C@@H](OC(=O)c4ccccc4)C12)C3(C)C (some centres undefined)	.	/	.	.	.	.
C=CCn1c(O)c(/C=C2/C=c3ccccc3=N2)c(=O)[nH]c1=S	.	.	20µM	.	.	.
